An excerpt weighted towards active compounds, which were near 4.1% of everything screened.
MEKK2wt PB1 HTS – raises or lowers MEK5 binding to wildtype human MEKK2 PB1 domain. bead flow cytometry, Alexa488-MEK5 binding to MEKK2 WT; actives lie on both sides. binding response (% of control), % at 10 µM. actives 1.1% (n = 290,000). AID 1531; in the data active = binding response below about 67% or above about 130%
MEKK2mut PB1 HTS – signal of MEK5 binding to mutant human MEKK2 PB1 domain; AID 1530; percent response, % at 10 µM; actives 0.35% (n = 290,000); bead flow cytometry, Alexa488-MEK5 binding to MEKK2 mutant; in the data active = percent response above about 24%, passing the limit was not always enough
SUMO Mot1 rescue – inhibitors of SUMOylation pathway: yeast Mot1-301 growth rescue | S. cerevisiae Mot1-301 growth rescue, ATP luminescence, 38.5C; percent above DMSO median, 100 means doubled | growth rescue, % at 18.8 µM | actives 1% (n = 320,000) | AID 2716;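 active = every valid replicate shows activation above 250% relative to neutral control wells; inactive = the rest, any valid replicate at or below 250%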;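 also: OY570 slx delta 5 strain wells were the positive control but not used for scaling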
MEKK3 PB1 HTS – MEKK3-MEK5 PB1 interaction, increase or decrease; binding response (% of control), % at 10 µM; Q99759; actives 1.4% (n = 290,000); AID 1529; bead-based flow cytometry, Alexa488-MEK5 binding to MEKK3; actives lie on both sides; 0 = blocked by unlabeled MEK5, 100 = vehicle;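 active = binding response more than 3 SD above or below the average of its plate-row segment, actives on both sides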;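 also: Alexa488 bead fluorescence after subtracting the streptavidin-only scavenger bead signal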
Target sequence (Q99759 whole entry, looked up): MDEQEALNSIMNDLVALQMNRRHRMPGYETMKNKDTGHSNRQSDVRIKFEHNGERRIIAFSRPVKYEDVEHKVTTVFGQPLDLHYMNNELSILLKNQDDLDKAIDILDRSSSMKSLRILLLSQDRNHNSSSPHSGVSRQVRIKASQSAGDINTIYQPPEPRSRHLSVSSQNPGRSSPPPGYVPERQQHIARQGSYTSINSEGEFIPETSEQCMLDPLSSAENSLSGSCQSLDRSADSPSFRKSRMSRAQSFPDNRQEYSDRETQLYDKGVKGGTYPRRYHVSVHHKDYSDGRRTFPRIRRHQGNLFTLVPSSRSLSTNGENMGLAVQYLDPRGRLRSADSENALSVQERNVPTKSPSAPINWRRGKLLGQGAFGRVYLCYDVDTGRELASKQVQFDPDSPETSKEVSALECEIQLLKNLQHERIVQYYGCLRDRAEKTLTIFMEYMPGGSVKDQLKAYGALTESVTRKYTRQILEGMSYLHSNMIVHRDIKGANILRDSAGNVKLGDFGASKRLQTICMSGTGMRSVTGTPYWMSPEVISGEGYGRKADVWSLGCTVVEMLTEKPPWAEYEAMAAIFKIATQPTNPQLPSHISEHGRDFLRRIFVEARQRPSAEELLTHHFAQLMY
CHT block – inhibits the human high affinity choline transporter. CHT-expressing cells, membrane potential dye, choline response; stronger effect = lower value. Q9GZV3. B-score at 10 µM. actives 0.86% (n = 310,000);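 active = B-score over 3 SD under the library average, and starting fluorescence ratio not unusually high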;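 also: choline stimulus applied at its EC90 after an EC20 pre-addition; B-score computed on integrated fluorescence ratio after choline addition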
CHT PAM – allosteric activators of human choline transporter CHT; Q9GZV3; actives 0.49% (n = 310,000); CHT-expressing cells, membrane potential dye, choline EC20; stronger effect = higher value; LV-AA mutant CHT in HEK293 cells; B-score at 10 µM; AID 488977;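 active = initial fluorescence not abnormally high and integrated response B-score, plate-corrected, over 3 SD above library mean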
CHT block conf – confirmation of human choline transporter CHT inhibitors; shares compounds with CHT block; CHT-expressing cells, choline membrane potential dye; LV-to-AA substituted CHT, HEK293 cells; CHT activity remaining % of control (stronger effect = lower value), % at 10 µM; actives 70% (n = 2,400); AID 493221;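 active = choline transporter activity left, mean of duplicates at 10 µM, below buffer-only control mean minus 3 SD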;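 also: depolarization triggered by choline at its EC90 following an EC20 pre-addition; 0% = hemicholinium-3 full block and 100% = buffer-only control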
HEK293 MPD ctr – counter-screen for CHT inhibitors: effect in parental HEK293 cells; shares compounds with CHT block; membrane potential dye, choline response; active = decrease or increase beyond buffer ±3SD; actives 4% (n = 2,400); membrane potential ratio readout (active if shifted either direction beyond buffer ±3SD; no single direction) at 10 µM;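 also: parental cells lack the transporter so any hit is non-specific; ratio is peak minus trough fluorescence over baseline after EC90 choline challenge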
* marks the source's active call; other numbers are inactive results; i = inactive; . = no result given.

SMILES | MEKK2wt PB1 HTS | MEKK2mut PB1 HTS | SUMO Mot1 rescue | MEKK3 PB1 HTS | CHT block | CHT PAM | CHT block conf | HEK293 MPD ctr
CC1CCC(N2CCNCC2)CC1 (configuration not stated) | 90 | -14 | -12 | 95 | i | i | . | .
O=C(c1cccc(Oc2ccc([N+](=O)[O-])cc2Cl)c1)N1CCCCC1 | 104 | 5 | 25 | 104 | -7.4* | i | 48%* | i
CN(C)c1ccc(C=NC(CO)C(O)c2ccc([N+](=O)[O-])cc2)cc1 (configuration not stated) | 101 | -4 | -2 | 98 | i | i | . | .
COC1CCCN(C(=O)c2ccc(OC3CCN(S(=O)(=O)N(C)C)CC3)cc2)C1 (configuration not stated) | 109 | 4 | -7 | 102 | i | i | . | .
CC(O)CNc1ccc(-c2nn(C)c(=O)c3ccccc23)cc1[N+](=O)[O-] (configuration not stated) | 101 | 7 | 9 | 103 | i | i | . | .
CC(C)N(Cc1ccccc1)C(=O)/C=C/c1ccccc1[N+](=O)[O-] | 94 | -6 | -3 | 102 | i | i | . | .
O=C(NCc1cccnc1)Nc1cccc(Cl)c1Cl | 99 | -3 | 112 | 97 | i | i | . | .
CC(C)Cn1c(=O)c2c(nc3n2CCCN3CCc2ccccc2)n(C)c1=O | 96 | -16 | -6 | 88 | -5.4* | i | 62%* | i
C=CCNC(=O)CSc1nnc(C(CC)N(C)C)n1C1CCCCC1 (configuration not stated) | 80 | -18 | -7 | 80 | i | i | . | .
Cn1c(SCC(=O)Nc2ccc3c(c2)OCCO3)nnc1-c1ccco1 | 102 | -5 | -1 | 100 | i | i | . | .
CC(C)n1cnc2c(N(C)c3cccc(Cl)c3)nc(N(CCO)CCO)nc21 | 87 | 5 | -5 | 107 | -6.6* | i | 52%* | i
CC(C)c1nc(C(=O)N2CCCC(CCC(=O)N(C)CCc3ccccn3)C2)cs1 (configuration not stated) | 86 | -20 | 265 | 93 | -5.4* | i | i | i
CC1=CC(C)[C@@H]2COC(c3ccc(O)cc3)[C@H]1C2C (some centres not stated) | 95 | -4 | 43 | 100 | i | i | . | .
COc1ccc(CCNC(=O)c2cc3c(C)nccc3[nH]c2=O)cc1OC | 100 | 1 | 0 | 103 | i | i | . | .
CC1(C)CC(=O)C2=C(C1)N1C(=C(C#N)C2c2ccccc2Cl)N=C(N)c2ccccc21 (configuration not stated) | 95 | -4 | -10 | 105 | i | i | . | .
CCc1ccccc1NC(=O)NNS(=O)(=O)c1cc(C)ccc1C | 103 | 7 | 0 | 101 | i | i | . | .
C#CCOC(=O)Nc1cccn(Cc2c(Cl)cccc2Cl)c1=O | 96 | -1 | 8 | 98 | -5.1* | i | i | i
Cc1cc(NC(=O)CCCn2cc([N+](=O)[O-])cn2)n(Cc2ccc(F)cc2)n1 | 110 | 4 | 31 | 97 | i | i | . | .
c1ccc2c(c1)[nH]c1c(N3CCCC3)ncnc12 | 100 | 7 | -16 | 101 | i | i | . | .
COc1ccc(NC(=O)c2cc3cccc(OC)c3oc2=Nc2ccc(C(=O)O)cc2)cc1OC | 79 | -43 | . | 85 | . | . | . | .
Cc1nn(CC(=O)N(C)C2CCS(=O)(=O)C2)c(C)c1S(=O)(=O)N(C)C (configuration not stated) | . | . | 11 | . | . | . | . | .
CN1C[C@@H]2C(c3ccc(C(F)(F)F)cc3)C3(c4cccnc4)CC2(C3)[C@H]1c1ccccc1 (some centres not stated) | 115 | 7 | 15 | 104 | -5.2* | i | 70%* | i
COC(=O)c1c(NC(=O)Cc2ccccc2)sc2c1CC(C)(C)NC2(C)C | 114 | 8 | -9 | 106 | i | i | . | .
CCOC(=O)Cc1csc(N/C(=N/S(=O)(=O)c2ccc(F)cc2F)c2ccccc2)n1 | 120 | 15 | 5 | 109 | -6.8* | i | 63%* | i
Cc1ccc(SCC2(O)CCN(C(=O)c3ccc(Cl)cc3)CC2)cc1 | 93 | -7 | -22 | 93 | -5.8* | i | 65%* | i
SMILES | MEKK2wt PB1 HTS | MEKK2mut PB1 HTS | SUMO Mot1 rescue | MEKK3 PB1 HTS | CHT block | CHT PAM | CHT block conf | HEK293 MPD ctr
CCCCN(CCCC)S(=O)(=O)c1ccc(NC(=O)c2ccc([N+](=O)[O-])cc2Cl)cc1 | 111 | 1 | -4 | 102 | -6.2* | i | 70%* | i
COc1ccccc1C(CNC(=O)c1cccc(NS(=O)(=O)c2ccc(C)c(F)c2)c1)N1CCCC1 (configuration not stated) | . | . | -7 | . | -5.6* | i | 15%* | i
CC(=O)NC(CC(=O)NCCN1C(=O)S/C(=C\c2ccccc2)C1=O)c1ccccc1 (configuration not stated) | 92 | -7 | -12 | 94 | -5.7* | i | 57%* | i
COC(=O)c1ccc(C(=O)N2CCCC(Nc3ccc(C(C)C)cc3)C2)nc1 (configuration not stated) | 95 | 1 | 4 | 99 | -5.2* | i | 58%* | i
CCOP(=O)(OCC)C(NC(=O)Nc1c(C)cc(C)cc1C)c1ccccc1 (configuration not stated) | 82 | -12 | -4 | 96 | -6* | i | i | i
COc1cccc(N2CCN(c3ccc4nnc(CCC(=O)Nc5ccc(F)cc5)n4n3)CC2)c1 | 102 | 1 | 7 | 98 | i | i | . | .
COCCN(C(=O)C1CCN(C(=O)c2ccccc2C)CC1)c1c(N)n(CC(C)C)c(=O)[nH]c1=O | . | . | 16 | . | . | . | . | .
O=C1NC(=S)S/C1=C\c1coc2ccccc2c1=O | 95 | -4 | -10 | 104 | -8.4* | i | 55%* | i
O/N=C/c1ccnc(SCc2ccccc2)n1 | 95 | -12 | 21 | 97 | -5.1* | i | 59%* | i
CCCCNC(=O)CCn1nc(-c2ccc(C)cc2)c2ccccc2c1=O | 102 | 5 | -18 | 99 | i | i | . | .
COc1cccc(CC2(CO)CCN(Cc3cccn3-c3cccnc3)CC2)c1 | 98 | -10 | 0 | 108 | i | i | . | .
CC(C)c1cc(C(=O)N2CCCC(CCC(=O)N3CCN(c4ccccn4)CC3)C2)no1 (configuration not stated) | 82 | -27 | 288 | 76 | -6* | i | 47%* | i
COc1ccc(C/C(O)=C(\C#N)c2nc3ccccc3s2)cc1 | 94 | -2 | -2 | 94 | -5* | i | 55%* | i
Cc1nn(C(C)C(=O)O)c2ccccc12 (configuration not stated) | 104 | 3 | -26 | 100 | i | i | . | .
Cc1ccc(Nc2cc(C)nc3ncnn23)c(Cl)c1 | 92 | -2 | 4 | 93 | -5.6* | i | i | i
